HSF1 activator = increases HSF-1 driven luciferase reporter signal; NIH3T3-HGL HSF-1 luciferase reporter, MG132, 8 h; 100% = twice DMSO control signal; activation, % at 9 µM; actives 1.7% (n = 300,000); AID 504408;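 active = mean replicate activation of at least 50% with a set share of replicates each reaching 50%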;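 also: 0% = median of the neutral control wells and 100% = twice that signal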
HSP90 refold inh = blocks HSP90-mediated luciferase refolding in reticulocyte lysate; Rabbit reticulocyte lysate, luciferase refolding luminescence, 3 h; inhibition, % at 5.6 µM; actives 0.91% (n = 290,000); AID 1789;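 active = inhibition above the screen-wide mean plus 3 SD, computed separately per campaign, cut at about 16% in these data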;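 also: 0% = DMSO wells and 100% = 60 µM geldanamycin wells; inhibitors lower the luminescence because luciferase stays unfolded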
ARNT TACC3 PPI = disrupts binding between human ARNT and TACC3 | actives 0.66% (n = 390,000) | AlphaScreen His-ARNT PAS-B/GST-TACC3 binding, luminescence; TACC3 fragment carries E629A point mutation | Q9Y6A5 | inhibition, % at 9.99 µM | AID 623870;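 active = mean inhibition of replicates at least 50% and at least half of replicates each reaching 50%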;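 also: 0% = complete ARNT plus TACC3 wells and 100% = ARNT alone without TACC3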
HIF activator = HIF pathway transcriptional activation. U2OS HRE-luciferase reporter, luminescence; normalized: DMSO 0%, desferrioxamine 100%. activation, % at 7.5 µM (by protocol). actives 0.32% (n = 300,000). AID 1910;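 active = mean activation of at least 10% of the iron chelator positive control signal, with at least half of replicates also reaching 10%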
HSF1 inhib = HSF1 inhibition. actives 0.77% (n = 300,000). NIH3T3-HGL HSE-luciferase, MG132-induced, luminescence 8 h; stronger effect = lower value. activity change, negative = inhibition, % at 7.5 µM (by protocol);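 active = more than half of replicate wells show activity change below -50%, luminescence cut by over half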;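 also: luciferase reports HSF-1 transcriptional activity via heat shock element; 0% = median of DMSO wells and -100% = zero luminescence signal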
* hit, by the source's call; ? = inconclusive; . = no result shown. Hits are enriched below; roughly 3.1% of the tested compounds scored in any of these assays.

SMILES	HSF1 activator	HSP90 refold inh	ARNT TACC3 PPI	HIF activator	HSF1 inhib
CO[C@@H](CN(C)Cc1cc(F)ccc1F)[C@@H](C)CN(C(=O)Nc1ccc(F)cc1)[C@H](C)CO	.	.	6	.	.
NNC(=O)c1ccc(Cn2cc(Br)cn2)o1	8	0	5	0	0
CN1C(=O)c2cc(NC(=O)Cc3ccccc3)ccc2OC[C@@H]2O[C@@H](CC(=O)O)CC[C@@H]21	.	.	-9	.	.
Cc1cc(C=C2C(=O)c3ccccc3C2=O)c(C)n1-c1ccccc1	-57	9	2	-3	?
O=C(Cn1ncc(Cl)c(Cl)c1=O)c1ccc2c(c1)OCCO2	.	.	-6	.	.
Oc1ccc(Cl)cc1-c1cc(-c2ccco2)[nH]n1	140*	-1	13	1	77
O=C(O)CCCN1C(=O)/C(=C\c2ccc(-c3nc4ccccc4s3)o2)SC1=S	22	3	-1	0	6
COc1cccc(N(C(=O)CCl)C(C(=O)NCCc2ccccc2)c2cccs2)c1 (configuration not stated)	-93	6	-1	1	-92*
N#CCc1nc2ccccc2c(=O)[nH]1	65*	-1	-1	0	38
COc1ccccc1/C=C/c1nc2ccccc2c(=O)o1	27	8	1	2	24
C/C=C1\COC(C(=O)NCc2ccccc2)(C(F)(F)F)C=C1C=C1CCCCC1 (configuration not stated)	71*	.	.	-1	53
NS(=O)(=O)c1ccc(NS(=O)(=O)c2ccc(NC(=S)Nc3ccccc3)cc2)cc1	54*	1	-2	0	30
CCOC(=O)c1cnc(-n2nc(C)cc2C)nc1N1CCOCC1	.	3	50*	0	.
O=C(O)c1ccc(N/C(=N\S(=O)(=O)c2ccc(Cl)cc2)c2ccccc2)cc1	-2	6	-1	0	-4
O=C(N/N=C/c1ccccc1F)c1csc2c1CCCC2	65*	1	.	-15	46
O=C(Nc1cccc(O)c1)c1cc(-c2ccco2)on1	-3	17*	4	2	13
COc1cc2[nH]c(=S)nc(NCc3ccc(Cl)cc3)c2cc1OC	?	4	34	0	3
O=C(CCN1CCCCC1)NCC[C@@H]1CC[C@@H](NC(=O)c2ccc(F)cc2)[C@@H](CO)O1	.	.	-2	.	.
Cc1c(C)c2ccc(OCC(=O)NCc3ccccn3)cc2oc1=O	5	-1	-1	0	-2
Cc1cc(N(C)C)c(C#N)c(NCc2ccccc2)n1	93*	-2	14	-1	50
CCN1CCCC1CNCc1cc(OC)c(OC)c(OC)c1 (configuration not stated)	-1	1	.	0	-9
CNC(=O)c1cc2cc(OC)ccc2oc1=O	-9	4	-8	0	-7
Cc1cccc(NC(=O)NCc2ccccn2)c1	8	2	-3	2	-1
CC(=O)NC[C@@H]1[C@@H](c2ccc(-c3ccccc3)cc2)[C@H](CO)N1C(=O)C1CC1	.	.	0	.	.
CCOC(=O)CSc1nc2c(sc(=S)n2-c2ccccc2OC)c(=O)n1Cc1ccco1	57*	-1	10	0	18
SMILES	HSF1 activator	HSP90 refold inh	ARNT TACC3 PPI	HIF activator	HSF1 inhib
S=C(Nc1ccc2nc(-c3ccccn3)c(-c3ccccn3)nc2c1)N1CCCCC1	.	2	70*	.	.
CN(C)CC(=O)N[C@H]1CC[C@@H](CC(=O)NCc2ccccc2F)O[C@@H]1CO	.	.	-37	.	.
COc1ccc(CN(CCCN2CCOCC2)C(=O)Nc2cccc(Cl)c2)cc1OC	-61	-2	.	0	-52*
CCOC(=O)c1c(N)sc(C(=O)N2CCCCC2)c1C	-12	-1	47*	0	-2
O=C(Cc1ccccc1)N1C[C@@H]2[C@H](c3ccccc31)[C@H](CO)N2C(=O)C1CCCCC1	.	.	-6	.	.
COc1cccc(/C=N/NC(=O)CSCC(=O)Nc2ccccc2)c1O	26	-10	3	17*	4
COc1cc2ncnc(NCc3cccs3)c2cc1OC	-2	-1	-20	?	-6
COc1ccc(N=C(C)C2=C(O)c3ccccc3C2=O)cc1	67*	0	-6	0	36
CCc1cc(SC#N)cc(C)c1N	-8	11	-2	0	-13
COC(=O)c1ccc(C(C(=O)NCc2ccccc2)N(Cc2ccco2)C(=O)c2cnccn2)cc1 (configuration not stated)	-12	-3	-10	174*	3
C[C@@H]1CN([C@H](C)CO)C(=O)c2cc(NC(=O)Nc3ccccc3)ccc2O[C@@H](C)CCCCO[C@H]1CN(C)C(=O)c1ccccc1	.	.	3	.	.
CCCC#Cc1ccc2c(c1)O[C@H](CN(C)Cc1cccnc1)[C@@H](C)CN([C@@H](C)CO)S2(=O)=O	.	.	36	.	.
Cc1ccc(-c2cc(N)n3nc(-c4ccc(C)cc4)cc3n2)cc1	18	2	-5	0	3
CNC[C@H]1OCCCC[C@@H](C)Oc2ccc(NS(=O)(=O)c3ccc(Cl)cc3)cc2C(=O)N([C@@H](C)CO)C[C@H]1C	.	.	3	.	.
COc1cc(NC(=O)c2ccco2)ccc1NC(=O)c1ccccc1Cl	0	-2	.	0	4
CN(C)/C=N/c1cnc(C(=O)c2ccc(Cl)cc2)n1C	62*	0	-1	2	30
CCOc1ccccc1OCCn1ncc2ccc(OC)c(OC)c2c1=O	-9	-1	-1	-20	5
Cc1ccc(O)c(NC(=O)CSc2n[nH]c(C)c2[N+](=O)[O-])c1	73*	2	4	0	48
C[C@H]1CCCCO[C@H](CN(C)C)[C@@H](C)CN([C@@H](C)CO)C(=O)c2cc(NC(=O)c3ccncc3)ccc2O1	.	.	-2	.	.
O=C(C[C@H]1C[C@H]2c3cc(NS(=O)(=O)c4ccc(F)cc4)ccc3O[C@H]2[C@@H](CO)O1)N1CCOCC1	.	.	1	.	.
CCCC(=O)NC(c1ccccc1OC)c1ccc2cccnc2c1O (configuration not stated)	13	24*	-9	69*	-2
